Assay [1] concerns the target Protein kinase C gamma type (Homo sapiens) (UniProt P05129). The note with it: at 1 µM.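 Further: each value is an averaged percent inhibition of the enzyme.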
The target in assay [2] is T1, Protein kinase C iota type (Homo sapiens) (UniProt P41743).
T1 sequence (whole entry): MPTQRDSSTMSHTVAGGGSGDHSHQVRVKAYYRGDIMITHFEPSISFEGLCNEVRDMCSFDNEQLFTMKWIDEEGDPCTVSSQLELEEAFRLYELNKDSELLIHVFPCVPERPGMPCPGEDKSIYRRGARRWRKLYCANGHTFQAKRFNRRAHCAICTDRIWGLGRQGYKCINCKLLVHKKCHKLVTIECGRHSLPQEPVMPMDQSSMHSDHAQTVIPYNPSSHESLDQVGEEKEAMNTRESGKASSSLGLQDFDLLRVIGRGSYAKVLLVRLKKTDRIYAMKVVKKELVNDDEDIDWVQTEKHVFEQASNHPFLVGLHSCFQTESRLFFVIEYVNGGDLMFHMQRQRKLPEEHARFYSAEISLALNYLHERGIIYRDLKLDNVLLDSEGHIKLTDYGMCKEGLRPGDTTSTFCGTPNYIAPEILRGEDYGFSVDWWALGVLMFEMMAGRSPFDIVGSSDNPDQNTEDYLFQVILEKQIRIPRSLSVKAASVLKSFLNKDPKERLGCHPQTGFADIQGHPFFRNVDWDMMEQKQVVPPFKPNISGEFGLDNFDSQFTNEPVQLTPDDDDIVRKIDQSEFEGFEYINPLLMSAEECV
The settings on record: at 0.1 µM.

The target in assay [3] is T1, Protein kinase C iota type (Homo sapiens). The note with it: at 1 µM.
Assay [4] addresses Protein kinase C theta type (Homo sapiens) (UniProt Q04759). The note with it: at 0.1 µM.
Assay [5] has the same target. The settings on record: at 1 µM.
Assay [6] deals with Protein kinase C beta type (Homo sapiens) (UniProt P05771). The note with it: at 0.1 µM.
Protein kinase C beta type (Homo sapiens), sequence (P05771 2-671 limits assumed): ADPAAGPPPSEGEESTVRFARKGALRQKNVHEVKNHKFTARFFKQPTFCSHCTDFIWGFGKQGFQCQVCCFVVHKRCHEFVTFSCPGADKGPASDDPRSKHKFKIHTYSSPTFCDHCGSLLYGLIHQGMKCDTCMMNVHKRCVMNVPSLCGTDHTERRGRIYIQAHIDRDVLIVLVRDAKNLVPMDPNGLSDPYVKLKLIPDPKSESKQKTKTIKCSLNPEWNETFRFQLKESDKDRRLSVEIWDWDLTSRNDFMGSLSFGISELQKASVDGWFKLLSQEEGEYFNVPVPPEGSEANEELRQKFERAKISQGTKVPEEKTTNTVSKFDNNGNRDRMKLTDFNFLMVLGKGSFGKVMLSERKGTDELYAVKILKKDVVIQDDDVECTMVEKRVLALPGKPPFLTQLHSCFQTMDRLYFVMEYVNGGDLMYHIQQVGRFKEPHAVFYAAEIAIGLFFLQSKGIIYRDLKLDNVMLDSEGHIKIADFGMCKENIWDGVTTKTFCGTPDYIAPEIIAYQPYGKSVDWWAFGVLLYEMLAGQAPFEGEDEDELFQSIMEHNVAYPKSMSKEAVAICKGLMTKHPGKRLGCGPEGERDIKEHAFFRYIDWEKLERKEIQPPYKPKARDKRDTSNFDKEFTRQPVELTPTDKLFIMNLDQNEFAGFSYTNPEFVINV
Assay [7] has the same target. The note with it: at 1 µM.
For assay [8], the target named is T2, Serine/threonine-protein kinase D1 (Homo sapiens) (UniProt Q15139).
T2 sequence (whole entry): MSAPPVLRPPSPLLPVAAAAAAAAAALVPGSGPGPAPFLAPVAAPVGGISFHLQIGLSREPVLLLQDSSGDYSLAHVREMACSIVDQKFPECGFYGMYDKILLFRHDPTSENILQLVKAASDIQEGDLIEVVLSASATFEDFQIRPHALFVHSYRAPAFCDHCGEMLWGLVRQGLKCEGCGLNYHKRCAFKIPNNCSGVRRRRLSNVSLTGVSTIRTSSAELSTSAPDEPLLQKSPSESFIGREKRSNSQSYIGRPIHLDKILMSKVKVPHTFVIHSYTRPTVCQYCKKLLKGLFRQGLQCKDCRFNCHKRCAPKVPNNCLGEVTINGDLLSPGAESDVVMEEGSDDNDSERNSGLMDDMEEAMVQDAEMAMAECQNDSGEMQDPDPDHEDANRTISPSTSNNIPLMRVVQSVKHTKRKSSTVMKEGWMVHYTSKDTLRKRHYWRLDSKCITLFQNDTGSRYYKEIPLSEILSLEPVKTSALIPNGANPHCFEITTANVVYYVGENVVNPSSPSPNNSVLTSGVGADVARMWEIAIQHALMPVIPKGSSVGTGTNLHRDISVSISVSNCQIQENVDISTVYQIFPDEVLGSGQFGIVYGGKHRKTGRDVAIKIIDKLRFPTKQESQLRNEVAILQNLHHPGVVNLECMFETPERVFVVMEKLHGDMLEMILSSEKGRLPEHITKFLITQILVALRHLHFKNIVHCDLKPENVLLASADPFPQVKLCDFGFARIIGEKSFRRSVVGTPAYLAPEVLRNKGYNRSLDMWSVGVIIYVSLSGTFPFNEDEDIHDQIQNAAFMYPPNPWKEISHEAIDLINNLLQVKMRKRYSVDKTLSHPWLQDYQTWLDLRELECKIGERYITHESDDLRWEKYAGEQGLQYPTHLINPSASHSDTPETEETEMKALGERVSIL
The settings on record: at 0.1 µM.

For assay [9], the target named is T2, Serine/threonine-protein kinase D1 (Homo sapiens). The note with it: at 1 µM.
Assay [10] addresses T3, Serine/threonine-protein kinase D2 (Homo sapiens) (UniProt Q9BZL6).
T3 sequence (whole entry): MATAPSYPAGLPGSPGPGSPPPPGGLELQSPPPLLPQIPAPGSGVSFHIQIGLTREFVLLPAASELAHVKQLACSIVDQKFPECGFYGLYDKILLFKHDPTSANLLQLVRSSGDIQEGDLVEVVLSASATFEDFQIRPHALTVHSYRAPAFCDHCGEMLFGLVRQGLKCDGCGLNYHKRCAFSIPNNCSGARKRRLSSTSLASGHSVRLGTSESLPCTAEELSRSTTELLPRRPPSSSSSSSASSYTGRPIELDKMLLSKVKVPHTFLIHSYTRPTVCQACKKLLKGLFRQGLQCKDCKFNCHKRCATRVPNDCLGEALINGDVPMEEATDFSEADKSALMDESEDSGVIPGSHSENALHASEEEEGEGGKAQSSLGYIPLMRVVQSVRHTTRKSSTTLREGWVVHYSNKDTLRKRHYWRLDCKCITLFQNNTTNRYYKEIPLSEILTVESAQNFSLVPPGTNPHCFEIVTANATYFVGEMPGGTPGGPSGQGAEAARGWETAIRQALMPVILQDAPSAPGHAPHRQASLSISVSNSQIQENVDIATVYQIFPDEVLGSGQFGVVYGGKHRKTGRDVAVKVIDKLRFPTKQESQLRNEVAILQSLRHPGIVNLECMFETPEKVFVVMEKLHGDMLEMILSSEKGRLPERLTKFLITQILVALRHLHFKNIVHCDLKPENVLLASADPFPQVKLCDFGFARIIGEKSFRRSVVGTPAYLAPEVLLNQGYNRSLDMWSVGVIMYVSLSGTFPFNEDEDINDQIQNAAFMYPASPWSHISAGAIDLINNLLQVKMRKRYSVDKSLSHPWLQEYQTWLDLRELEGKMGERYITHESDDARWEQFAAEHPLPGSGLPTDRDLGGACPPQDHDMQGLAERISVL
The note with it: at 0.1 µM.

Each structure is given as a SMILES string.

Protein kinase C theta type (Homo sapiens), sequence (Q04759 whole entry, looked up): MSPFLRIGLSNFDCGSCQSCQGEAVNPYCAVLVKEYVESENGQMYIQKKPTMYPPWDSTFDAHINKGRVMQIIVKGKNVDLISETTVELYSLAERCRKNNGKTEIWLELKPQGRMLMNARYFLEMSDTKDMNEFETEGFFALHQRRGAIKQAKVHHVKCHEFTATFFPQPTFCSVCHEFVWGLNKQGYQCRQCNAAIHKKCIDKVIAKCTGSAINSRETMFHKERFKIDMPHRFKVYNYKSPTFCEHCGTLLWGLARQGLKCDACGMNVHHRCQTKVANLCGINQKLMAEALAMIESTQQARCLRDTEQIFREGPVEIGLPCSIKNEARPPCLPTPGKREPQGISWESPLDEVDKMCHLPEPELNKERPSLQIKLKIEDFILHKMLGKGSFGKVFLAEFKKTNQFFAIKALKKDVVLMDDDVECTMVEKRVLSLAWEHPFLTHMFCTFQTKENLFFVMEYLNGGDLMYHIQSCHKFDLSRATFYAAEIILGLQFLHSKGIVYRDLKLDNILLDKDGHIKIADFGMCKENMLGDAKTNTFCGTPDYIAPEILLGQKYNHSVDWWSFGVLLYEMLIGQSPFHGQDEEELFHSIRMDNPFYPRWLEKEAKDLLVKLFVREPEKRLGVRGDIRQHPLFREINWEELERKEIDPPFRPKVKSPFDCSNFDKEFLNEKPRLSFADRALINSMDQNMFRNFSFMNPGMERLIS

Turning to `CNC(=O)c1ncccc1Nc1nc(Nc2cc3c(cc2OC)CCCN3C(=O)CN(C)C)nc2[nH]ccc12`, the inhibition in assay [1] turned out to be 20.5%; in assay [2], 1.89%; in assay [3], 2.01%; in assay [4], 1.94%; in [5], 5.49%; in assay [6], 1.44%. For the same molecule, the inhibition in [7] turned out to be 7.12%; in assay [8], 5.48%; in assay [9], 24.5%; in assay [10], 7.16%.
Regarding `COc1cc(N2CCN(C(C)C)CC2)ccc1Nc1nc(Nc2cccc3ncccc23)c2cc[nH]c2n1`, the inhibition in assay [1] is 0.74%; in assay [2] it was -0.08%; in assay [3], 0.58%; in assay [4] it was -0.84%; in assay [5], -1.07%; in [6], -0.21%. For the same molecule, the inhibition was 0.45% in [7], -0.17% in assay [8], 3.6% in assay [9] and 0.68% in [10].
Take `COc1ccccc1-c1cc(/C=C2\C(=O)Nc3ncc(Br)cc32)cc(Br)c1O`: the inhibition in [1] is 2.98%; in assay [2] it was 0.64%; in [3] it was 2.57%; in [4], 1.61%; in [5], 1.73%; in assay [6], 2.24%. For the same molecule, the inhibition in [7] was 0.81%; in assay [8] it was 3.57%; in assay [9], 6.42%; in assay [10], 4.74%.
Consider `OCCCNc1nccc(-c2c(-c3ccc(F)cc3)nn3cc(C(F)(F)F)ccc23)n1`, for which the inhibition is 1.12% in assay [1]; 0.77% in assay [2]; 4.1% in assay [3]; 0.12% in assay [4]; 0.91% in [5]; 1.5% in assay [6]. Also, the inhibition in assay [7] is 7.52%; in assay [8] it was 1.85%; in assay [9], 14.1%; in [10], 2.01%.
For the molecule `CNC(=O)c1sc(-n2cnc3cc(OC)c(OC)cc32)cc1OCc1ccccc1C(F)(F)F`, the inhibition is -2.1% in assay [1]; 1.37% in [2]; 0.74% in assay [3]; 2.36% in assay [4]; 0.67% in assay [5]; 1.04% in [6]. The inhibition in [7] was found to be 1.38%; in assay [8] it was 3.83%; in assay [9] it was 4.48%; in assay [10] it was 4%.
With `COC(=O)Nc1nc2ccc(Oc3ccc(NC(=O)Nc4cc(C(F)(F)F)ccc4F)cc3)cc2s1`, the inhibition in [1] was 0.59%; in [2] it was -0.25%; in assay [3], 0.66%; in assay [4], -0.27%; in assay [5], -1.1%; in [6] it was -0.19%. The inhibition in [7] was -0.04%; in assay [8], 0.06%; in assay [9], 0.84%; in assay [10] it was -0.61%.
Consider `O=C(O[C@H]1CN[C@H](C#Cc2cc3ncnc(Nc4ccc5c(ccn5Cc5cc(F)ccc5F)c4)c3s2)C1)N1CCOCC1`, for which the inhibition in assay [1] came to 3.05%; in [2] it was 2.82%; in assay [3], 3.06%; in assay [4], 1.84%; in assay [5] it was 0.91%; in assay [6], 1.75%. The inhibition was found to be 0.99% in assay [7], 3.66% in [8], 6.58% in assay [9] and 4.5% in [10].
Take `Fc1cccc(COc2ccc(Nc3ncncc3C#Cc3ccccc3)cc2Cl)c1`: the inhibition worked out at 4.55% in [1]; 1.11% in assay [2]; 0.75% in assay [3]; 3.42% in assay [4]; 4.89% in assay [5]; 0.66% in assay [6]. In addition, the inhibition in assay [7] came to 1.48%; in assay [8] it was 4.73%; in [9] it was 7.41%; in assay [10] it was 5.16%.
Turning to `Cc1ccc(-c2cc3c(NC(=O)C4CC4)ncnc3o2)cc1`, the inhibition in [1] came out at 2.25%; in assay [2], 2.54%; in assay [3] it was 2.8%; in [4], 2.02%; in assay [5], 1.79%; in assay [6], 5.24%. The inhibition was found to be 0.65% in assay [7], 3.45% in [8], 6.06% in assay [9] and 4.1% in assay [10].

One may read the inhibition as the change of the read-out against control, counted positive when it falls.

(Values after ChEMBL document CHEMBL1961873, “Compounds: GSK PKIS; Assays: Nanosyn kinase panel” (2012).)
